Only some compounds are listed: those with a hit (about 1.2% of all), similar ones and a draw of the others.
NALP1 inh = inhibitors of NALP1 inflammasome in yeast; S. cerevisiae NALP1/ASC/caspase-1 growth, X-gal OD620, 72 h; inhibition, % at 10 µM; 280,000 tested, 0.61% active; in the data active = inhibition mostly above about 24%, no sharp cut-off; inactive = mostly below about 32%
A3A deaminase = human APOBEC3A DNA deaminase inhibition; inhibition, % at 20 µM; P31941; recombinant A3A, FAM/TAMRA ssDNA deamination fluorescence; 330,000 tested, 0.41% active;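 active = at least 40% inhibition at 20 µM here, with at most 30% in a related deaminase screen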;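 also: plate controls were A3A with DMSO for no effect and wells lacking A3A enzyme for full effect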
Target sequence (P31941 whole entry, looked up): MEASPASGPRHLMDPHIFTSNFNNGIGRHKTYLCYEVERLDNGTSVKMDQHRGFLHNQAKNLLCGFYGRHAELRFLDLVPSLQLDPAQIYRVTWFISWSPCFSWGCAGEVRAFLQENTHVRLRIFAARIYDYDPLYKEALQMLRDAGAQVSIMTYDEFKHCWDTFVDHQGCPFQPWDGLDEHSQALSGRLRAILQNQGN
A3G deaminase = blocks human APOBEC3G single-stranded DNA deamination. inhibition, % at 20 µM. 330,000 tested, 0.28% active. recombinant A3G, ssDNA deamination FAM/TAMRA fluorescence;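 active = inhibition of at least 40% at 20 µM, with no more than 30% in the related APOBEC3A deaminase screen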;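 also: plate controls were DMSO wells with A3G for no effect and wells lacking A3G enzyme for full effect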
Target sequence (Q9HC16 whole entry, looked up): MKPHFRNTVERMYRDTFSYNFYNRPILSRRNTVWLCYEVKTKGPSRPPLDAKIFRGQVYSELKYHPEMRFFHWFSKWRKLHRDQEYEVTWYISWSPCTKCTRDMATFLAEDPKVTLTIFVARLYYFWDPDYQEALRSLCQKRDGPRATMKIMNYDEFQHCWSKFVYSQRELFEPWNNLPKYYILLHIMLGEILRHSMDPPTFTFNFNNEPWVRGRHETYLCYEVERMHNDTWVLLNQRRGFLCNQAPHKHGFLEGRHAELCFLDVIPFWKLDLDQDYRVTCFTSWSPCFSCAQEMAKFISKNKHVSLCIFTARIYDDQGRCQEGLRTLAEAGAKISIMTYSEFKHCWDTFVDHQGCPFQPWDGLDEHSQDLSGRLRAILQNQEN
PolyA inh = yeast polyadenylation inhibition | 300,000 tested, 0.02% active | activity score, % at 12 µM | AID 1875 | S. cerevisiae SKY197-pL101 polyadenylation reporter, beta-gal luminescence; efflux-impaired pdr1/pdr3 knockout yeast; score 100 = 6 SD above DMSO;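 active = lowest replicate activity score at least 50, where 100 means six control SD above control mean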;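 also: yeast exposed to compound for 9 h at 30 °C; higher score means more reporter readthrough which indicates perturbed polyadenylation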
A3A conf = confirmation of human APOBEC3A DNA deaminase inhibitors. shares compounds with A3A deaminase. recombinant A3A, ssDNA deaminase UDG fluorescence assay. inhibition, % at 20 µM. 1,400 tested, 63% active. AID 493151;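 active = inhibition reaching a set limit, 80% of the first screen's cutoff, at 20 µM in any replicate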;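 also: plate controls were DMSO wells with A3A for no effect and wells lacking A3A enzyme for full effect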
UDG ctr A3A = inhibits UDG, flagging false APOBEC3A inhibitors; UDG counterscreen, FAM/TAMRA uracil oligo fluorescence; shares compounds with A3A deaminase; 1,000 tested, under 10 active; inhibition, % at 20 µM; call rule not given here
Active calls of the source: *; x = no result given.

SMILES | NALP1 inh | A3A deaminase | A3G deaminase | PolyA inh | A3A conf | UDG ctr A3A
CC(=O)c1c(C)[nH]c(C(=O)OCC(=O)Nc2ccc3c(c2)OCCO3)c1C | x | -2 | -5 | x | x | x
CCOCCCNC(=O)C1CCCN(S(=O)(=O)c2ccc(-n3cnnn3)cc2)C1 (stereo not given) | 2 | 4 | -2 | -12 | x | x
C/C(CC(=O)Nc1ccc(Cl)c(Cl)c1)=N\NC(=O)C(=O)N1CCCCC1 | -3 | 62* | 9 | -8 | 16* | -1
Cc1nnc(SCC(=O)Nc2ccc3c(c2)OCCO3)n1N | 0 | 7 | -2 | 15 | x | x
COCCN1C(=NCCCOC(C)C)N[C@@H](c2ccccc2)C(C(=O)OC)=C1C | 22 | 62* | 29 | -11 | 67* | 3
COC(=O)C1=C(C)N(Cc2ccccc2)C(=NCc2cc(OC)c(OC)c(OC)c2)N[C@H]1c1ccc(Br)cc1 | x | 46* | 18 | x | 60* | -10
COc1ccc(CNCCC2(O)CC(C)N(C)CC2C)cc1OC (stereo not given) | -7 | 3 | 0 | 6 | x | x
CCC(=O)c1ccc(OCC(=O)OCC(=O)NCC2CCCCC2)cc1 | x | -2 | -7 | -21 | x | x
O=C(CN1CCCCC1)N/N=C/c1cccc(Cl)c1 | -19 | 1 | 0 | 6 | x | x
COc1cc(Nc2cccc[n+]2C)cc(OC)c1OC | 35 | 69* | 29 | 13 | 62* | -5
CCN1C(=NCCCCO)N[C@@H](c2cccc(F)c2)C(C(=O)OC)=C1C | 14 | 51* | 6 | 16 | 58* | 0
COc1ccc(S(=O)(=O)Nc2ccc(C)c(S(=O)(=O)N3CCOCC3)c2)cc1[N+](=O)[O-] | x | -1 | -5 | x | x | x
C[n+]1cc(-c2ccccc2)n2c1CCCCC2 | 0 | 53* | 9 | 7 | 67* | -3
CC(C)C(=O)NNc1ccccc1 | 32 | -3 | -6 | 7 | x | x
COC(=O)c1cc(NC(=O)/C=C/c2ccccc2)ccc1O | -16 | 2 | -5 | -10 | x | x
CC(=O)N(C(C)=O)c1ncnc2c1c(-c1ccc(Cl)cc1)nn2C(C)(C)C | 8 | 4 | -4 | -3 | x | x
O=C(OCc1nc2ccsc2c(=O)[nH]1)c1ccccc1 | x | 56* | -11 | 10 | -2 | -2
Cn1c(CN2CCN(CCO)CC2)c(C#N)c2ccccc21 | -2 | 2 | -6 | 3 | x | x
C[C@H](CO)N1C[C@H](C)[C@@H](CN(C)Cc2ccc(-c3ccccc3)cc2)Oc2c(NS(=O)(=O)c3cccs3)cccc2C1=O | x | -1 | -4 | x | x | x
CCN(CC(=O)NCC(=O)Nc1ccc(Br)cc1C)Cc1ccccc1 | x | 40* | -7 | -3 | 8 | 5
C/C(N)=C(/C#N)C(=O)CSc1nc2ccccc2c(=O)n1Cc1ccc(F)cc1 | 18 | 47* | 15 | -6 | 26 | x
COc1ccc(NC2CCCN(C(=O)c3ccc(C(C)=O)cc3)C2)cc1 (stereo not given) | 2 | -6 | -9 | 36 | x | x
CCc1nn(CCCC(=O)N2CCC(C)CC2)c(=O)c2cc3occc3n12 | 13 | 40* | -2 | -10 | -7 | -1
Cc1c(NS(=O)(=O)c2cc(C(=O)NCc3ccco3)cc(Cl)c2Cl)c(=O)n(-c2ccccc2)n1C | x | 4 | 14 | 12 | x | x
COCCN=C1N[C@@H](c2ccc(Br)cc2)C(C(=O)OC)=C(C)N1Cc1ccccc1 | 34 | 54* | 14 | -5 | 40* | -2
SMILES | NALP1 inh | A3A deaminase | A3G deaminase | PolyA inh | A3A conf | UDG ctr A3A
CC[n+]1cc(-c2ccccc2)nc(N2CCOCC2)n1 | 3 | 51* | 19 | 18 | 67* | x
Cc1ccc(NC(=O)COC(=O)C2CCC2)cc1S(=O)(=O)N1CCOCC1 | x | 3 | 5 | x | x | x
CCCCNS(=O)(=O)NC(=O)C1=C(N2CCCC2)COC1=O | x | -1 | -5 | x | x | x
COc1ccc(/C=C/C(=O)N(CCC(N)=O)c2ccccc2)cc1S(=O)(=O)N1CCOCC1 | x | 41* | -3 | x | 27* | -36
CCN1CCN(c2ccc(S(=O)(=O)N3CCCCC3)cc2NC(=O)c2cccc(C(F)(F)F)c2)CC1 | x | 57* | 18 | 7 | 51* | 0
O=C(COC(=O)CNS(=O)(=O)c1ccccc1)Nc1ncc(Cl)cc1Cl | x | 0 | -5 | x | x | x
O=C1CCc2cc(S(=O)(=O)Nc3ccccc3F)ccc2N1 | x | 99* | 6 | x | 0 | x
CCOc1cc(C2C3=C(CC(C)(C)CC3=O)N(CCOC)C3=C2C(=O)CC(C)(C)C3)ccc1OC | 10 | 49* | 7 | -1 | 26 | x
C/C(=N\Nc1ccc(Cl)c(C(=O)O)c1)c1cccs1 | -8 | 42* | 16 | 28 | 23 | x
Cc1cc(C)nc(NS(=O)(=O)c2ccc(N)cc2)n1 | 18 | -2 | -8 | -13 | x | x
CNC(=O)/C(C#N)=C\c1ccc(CNS(=O)(=O)c2ccc(Cl)cc2)o1 | -8 | 71* | 11 | -5 | 77* | -3
COCCN=C1N[C@@H](c2ccccc2)C(C(=O)OC)=C(C)N1Cc1ccccc1 | -6 | 33 | 8 | -7 | x | x
COc1ccccc1CNCC(c1ccccc1)c1ccccc1 | 6 | -2 | -7 | 6 | x | x
CC1=NN(c2ccccc2)C(=O)/C1=C/c1c(O)n(-c2ccc(F)c(Cl)c2)[nH]c1=O | 10 | 3 | -3 | -10 | x | x
CCN1C(=NCCCOC(C)C)N[C@@H](CCc2ccccc2)[C@H](C(=O)NCCCOC(C)C)[C@H]1C | x | 42* | 9 | x | 58* | -2
COc1ccccc1OC(C)C(=O)N1CCC(Cc2ccccc2)CC1 (stereo not given) | 5 | 55* | 5 | 16 | 47* | -2
COc1cc(CN2CCN(Cc3ccc(C)cc3)C(CCO)C2)cc(OC)c1O (stereo not given) | -2 | -2 | -2 | 8 | x | x
CCCCOc1ccc(NC(=O)CCSc2nccn2C)cc1 | -14 | 42* | 16 | 22 | 1 | x
CNC(=O)CN(CCc1ccccc1)S(=O)(=O)c1ccc(OC)cc1 | 28 | 45* | 1 | -1 | 25 | x
COCCN(C(=O)COC(=O)CNC(=O)c1cccs1)c1c(N)n(Cc2ccccc2)c(=O)[nH]c1=O | x | 53* | 9 | -12 | 50* | -3
Cn1c(CNC(=O)c2ccco2)nnc1SCC(=O)N1c2ccccc2Sc2ccccc21 | -1 | 63* | 18 | x | 58* | -3
CCC(C)N(C(=O)CSc1nnc(C)n1C)C1CCS(=O)(=O)C1 (stereo not given) | x | 26 | -8 | 9 | x | x
CCOc1ccc(NC(=O)c2cc(C3CC3)nc3c2cnn3C(C)C)cc1OC | x | 51* | 10 | x | 28 | x
O=C(c1cccc(S(=O)(=O)Nc2ccc(Br)cc2)c1)N1CCC1 | -4 | 2 | 0 | 8 | x | x

Screening results: PubChem BioAssay, several laboratories
